eIF4E-4G inh – eIF4E/eIF4G interaction inhibition in translation initiation. actives 0.37% (n = 220,000). inhibition, % at 21.7 µM. TR-FRET eIF4E-eIF4GI(517-606) binding, 2 h. P63073+Q04637
14-3-3 Bad PPI – disrupts binding of bovine 14-3-3 zeta to phospho-Bad peptide. TR-FRET 14-3-3zeta/Dy647-pBad peptide displacement, 1 h. inhibition, % at 21.7 µM. actives 0.71% (n = 220,000);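 active = inhibition above about 70%, limit read from the data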
Target sequence (P63103 whole entry, looked up): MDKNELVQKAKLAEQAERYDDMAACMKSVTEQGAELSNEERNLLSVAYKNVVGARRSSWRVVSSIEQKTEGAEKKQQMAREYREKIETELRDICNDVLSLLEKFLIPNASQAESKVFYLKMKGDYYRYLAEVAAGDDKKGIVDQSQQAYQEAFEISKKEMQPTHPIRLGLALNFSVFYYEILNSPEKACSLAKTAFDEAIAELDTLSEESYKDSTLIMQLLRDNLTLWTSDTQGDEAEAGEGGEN
Mcl1 Bid PPI – disrupts binding of human Mcl-1 to Bid peptide | Q07820 | TR-FRET Mcl-1/Bid-Dy647 peptide binding, 1536-well | inhibition, % at 21.7 µM | actives 0.97% (n = 220,000) | AID 1021;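 active = compounds that cut the binding signal by more than half at the single screening dose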;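 also: His-tagged Mcl-1 with europium anti-His antibody binding Bid BH3 peptide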
Target sequence (Q07820 whole entry, looked up): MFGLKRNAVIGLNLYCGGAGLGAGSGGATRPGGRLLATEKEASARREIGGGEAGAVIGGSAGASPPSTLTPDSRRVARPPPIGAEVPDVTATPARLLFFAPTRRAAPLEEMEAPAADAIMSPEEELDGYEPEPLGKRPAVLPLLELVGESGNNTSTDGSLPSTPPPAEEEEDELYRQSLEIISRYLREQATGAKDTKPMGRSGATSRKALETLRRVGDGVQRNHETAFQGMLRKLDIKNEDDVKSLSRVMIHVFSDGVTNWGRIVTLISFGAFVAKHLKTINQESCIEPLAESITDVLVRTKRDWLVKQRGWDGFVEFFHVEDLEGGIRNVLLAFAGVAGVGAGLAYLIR
p47phox inh – p47phox (human) inhibition | actives 0.53% (n = 220,000) | inhibition, % at 24.7 µM | p47phox/p22phox peptide binding, fluorescence polarization, 2 h | P14598
Bim-Mcl-1 – human Bim-Mcl-1 interaction inhibition; Q07820; Bead-based flow cytometry, Bim peptide-Mcl-1 binding; inhibition, % at 10 µM; actives 0.1% (n = 190,000); AID 1009; in the data active = inhibition above about 40%
Mcl1 Noxa PPI – disrupts binding of human Mcl-1 to Noxa peptide | Q07820 | TR-FRET Mcl-1/Noxa peptide binding, 2 h | inhibition, % at 21.7 µM | actives 1.5% (n = 220,000);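 active = compounds that cut the protein-peptide binding signal by more than 50% relative to plate controls in a single-dose test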;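 also: His-tagged Mcl-1 with rhodamine Noxa BH3 peptide and terbium anti-His antibody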
Each line names hits and unclear results; the compound was inactive in the other large screens; [ ] = dose if it differs, or a comment. Sampled rows, rich in hits. Any-hit rate of the full collection: about 3.3%.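 The calls were made as follows, unless noted: active = inhibition above about 30% (limit read from the data); inactive = the rest.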

COc1ccc(O)c(/C=N/NC(=S)Nc2cccc(S(=O)(=O)N(C)C)c2)c1	none
O=C(Nc1nn[nH]n1)c1cc(-c2ccc(Cl)c(Cl)c2Cl)nc2ccccc12	none
CCc1ccc(OCc2cnc(Cl)s2)cc1	none
O=C(Nc1nc(-c2cccnc2)cs1)c1cccc([N+](=O)[O-])c1	14-3-3 Bad PPI 79, Mcl1 Noxa PPI 63
COc1ccc(Cl)cc1NC(=O)CN(C1CCCCC1)S(C)(=O)=O	Mcl1 Noxa PPI 68
Cc1ccc(C(=O)Nc2cccc([N+](=O)[O-])c2)cc1S(=O)(=O)Nc1ccc(C(=O)O)cc1	p47phox inh 60.1
FC(F)(F)c1ccc2c(c1)N1CCCC1CN2 (centres undefined)	none
NC(=O)c1cnn2c(-c3cccc(C(F)(F)F)c3)ccnc12	Mcl1 Bid PPI 98 (no result: Bim-Mcl-1)
Cc1ccc(NC(=O)c2cc(-c3ccc(C)o3)nc3ccccc23)cc1	none
COc1ccc(-n2c(Cc3cc(=O)[nH]c(=O)[nH]3)nnc2SCC(=O)Nc2ccccc2)cc1	p47phox inh 47
COC(=O)c1ccccc1NC1=C/C(=N\S(=O)(=O)c2cccs2)c2ccccc2C1=O	p47phox inh 183 (no result: eIF4E-4G inh, 14-3-3 Bad PPI)
Cc1c([N+](=O)[O-])c(C(=O)Sc2ccc(Br)cc2)nn1C	p47phox inh 39 (no result: Bim-Mcl-1)
COc1ccc(C2=NN(c3nc(-c4ccccc4)c(CC(=O)O)s3)C(c3ccco3)C2)cc1 (centres undefined)	Mcl1 Noxa PPI 85
CC(CC(=O)Nc1ccc(S(=O)(=O)N2CCOCC2)cc1)c1ccccc1 (centres undefined)	none (no result: Bim-Mcl-1)
CCOc1c(Cl)cc(CNc2ccc(S(N)(=O)=O)cc2)cc1OC	none
Cc1cccc(-n2[nH]c3c4c(ccc3c2=O)C(=O)c2ccccc2C4=O)c1	p47phox inh 49.7, Mcl1 Noxa PPI 55.1
CCOC(=O)C1CCCCN1Cc1ccccc1C(F)(F)F (centres undefined)	14-3-3 Bad PPI 80
Oc1c(Cl)cc(Cl)cc1Sc1cc(Cl)cc(Cl)c1O	14-3-3 Bad PPI 78.6, Mcl1 Bid PPI 98.7, Mcl1 Noxa PPI 117.1
O=C(O)CCCN1C(=O)/C(=C\c2ccco2)SC1=S	none
COc1ccc(NC(=O)CSc2nc(NS(=O)(=O)c3ccccc3)cc(=O)[nH]2)cc1	14-3-3 Bad PPI 75
CCOc1cc(/C=C2\C(=O)N(CCc3ccc(OC)c(OC)c3)C(C)=C2C(=O)OC)ccc1O	p47phox inh 53
COc1ccc(-c2cc(C(=O)NCC3CCCO3)c3ccccc3n2)cc1 (centres undefined)	none
O=C1C(C2=NC(c3ccccn3)C3C(=O)N(c4ccccc4)C(=O)C23)=C(O)c2ccccc21 (centres undefined)	none (no result: Bim-Mcl-1)
O=C(CSc1nc(NS(=O)(=O)c2ccccc2)cc(=O)[nH]1)Nc1ccc(Cl)cc1	none
NS(=O)(=O)c1ccc(-c2ccc(/C=C3\C(=O)Nc4cc(Cl)ccc43)o2)cc1	14-3-3 Bad PPI 75, Mcl1 Noxa PPI 63
CC(=O)NC1C(Oc2ccccc2C)OC(CO)C(O)C1O (centres undefined)	none
Cc1cc(CSc2ccccc2)ccc1NC(=O)c1cccc([N+](=O)[O-])c1	eIF4E-4G inh 71.6[fluorescence artefact?]
O=P(O)(O)c1ccccc1OCCOCCOc1ccccc1P(=O)(O)O	none
Cc1cc(NC(=O)C23CC4CC(C2)CC(n2cnc([N+](=O)[O-])n2)(C4)C3)no1	none
S=C(NCC1CCCO1)N1CCN(Cc2ccccc2)CC1 (centres undefined)	14-3-3 Bad PPI 70
O=C(CCNS(=O)(=O)c1ccc(Br)s1)N1CCCCC1	none
C=CC#CC[N+]1(CC#Cc2ccccc2)CCOCC1	p47phox inh 60.6
O=C(c1ccc(Cl)cc1)c1oc2ccccc2c1CS(=O)(=O)c1ccccc1	none
CCCC(C(=O)OCC)P(=O)(c1ccccc1)c1ccccc1 (centres undefined)	14-3-3 Bad PPI 84
O=C(Nc1ccc(Cl)cc1)Nc1ccc(N2CCOCC2)cc1	none (no result: Mcl1 Noxa PPI)
COc1cc2c(cc1OC)CN(CC(=O)Nc1ccc(S(=O)(=O)N(C)C)cc1)CC2	none
CSc1nc2c(c(=O)[nH]1)CCCC2	none
Nc1ccccc1Nc1cc(-c2ccccc2)nn1-c1cccc(Cl)c1	none
S=C(Nc1ccc(Br)cc1Cl)NN1CCOCC1	none
CCCn1c(=O)c(C(=O)Nc2ccccc2C(=O)OC)c(O)c2ccccc21	p47phox inh 45
Cc1cccc(NC(=O)CSc2nnc(-c3ccco3)c(-c3ccco3)n2)c1	Mcl1 Noxa PPI 96
CCOc1ccc(S(=O)(=O)N/N=C2/CC(c3ccccc3)Oc3ccccc32)cc1 (centres undefined)	none
Cc1cc(=O)oc2cc(OCC(=O)N3CCOCC3)ccc12	Mcl1 Noxa PPI 64
C=CCSC1=N/C(=C\C=C\c2ccco2)C(=O)S1	Mcl1 Noxa PPI 76
COc1ccc(-c2nc3ccccc3c(=O)n2NC(=O)c2cccnc2Cl)cc1OC	none
COc1ccc2c(=O)c3c(=O)n(CCc4ccccc4)c(C(C)C)nc3oc2c1	Mcl1 Bid PPI 77.0 (no result: Bim-Mcl-1)
Fc1ccc(CNn2cnnc2SCc2ccc(F)cc2)cc1	none
CCn1c(=O)c2cc(C(=O)N3CCCC3)sc2c2ccccc21	none
COc1ccc(CNC(=O)c2coc(=O)c3ccccc23)c(OC)c1	none
CCc1ccc(NC(=O)N(CCN(C)C)C(C)c2cccnc2)cc1 (centres undefined)	none
CC(C)C(c1nnnn1CCc1ccccc1)N1CCSCC1 (centres undefined)	none
Cc1sc2nc3c4ccccc4c(NCc4ccco4)nn3c(=O)c2c1C	Mcl1 Noxa PPI 67
O=C1CNC(=O)N1CC(O)Cn1c2ccccc2c2ccccc21 (centres undefined)	none
COc1ccc(C2CC(c3ccccc3)=NN2C(=O)COC(=O)/C=C/c2ccc(O)c(OC)c2)cc1 (centres undefined)	none (no result: Bim-Mcl-1)
Cc1cc(=O)oc2c(CN3CCCCC3)c(O)c(Cl)cc12	14-3-3 Bad PPI 73[fluorescence artefact?]
CC(=O)Nc1ccc(S(=O)(=O)NCC(C)NS(=O)(=O)c2ccc(NC(C)=O)cc2)cc1 (centres undefined)	none
Cc1nc2c(c(=O)n1CCC1=CCCCC1)c1nc3ccccc3nc1n2/N=C/c1ccccc1	none
CCN1CCN(CCCOc2ccccc2-c2ccccc2)CC1	14-3-3 Bad PPI 71
COc1ccc(C)cc1-n1nnnc1SCC(=O)NC(=O)NCc1ccco1	Mcl1 Noxa PPI 62
CCOCCCNC1=C(Cl)C(=O)c2ccccc2C1=O	Mcl1 Noxa PPI 64 (no result: Bim-Mcl-1)
COC(=O)c1ccc(COc2ccccc2/C=N/NS(=O)(=O)c2ccccc2)cc1	none
Cc1nc([N+](=O)[O-])cn1CC(O)c1ccc(F)cc1 (centres undefined)	none (no result: Bim-Mcl-1)
O=[N+]([O-])c1ccccc1/C=C/C=N/n1c(-c2ccccc2)n[nH]c1=S	Mcl1 Noxa PPI 73

Screens (PubChem BioAssay)
